Test results reported in PubChem BioAssay AID1159580 (chemical genetic matrix, 2015).
About 2,000 (36%) of roughly 5,500 compounds were called active. Roughly 18% stayed inconclusive and do not appear here. Rule as the data show it: active = normalized growth mostly below about 0.91 (no sharp cut-off); inconclusive = no clear call, values can overlap the other calls; inactive = mostly above about 0.92. This is one part of the list.

Test: chemical genetic growth profiling, strain panel (AID 1159580);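 also: tested at 20 µM; growth read once vehicle control cultures reached saturation at 30 °C; 1 = growth at the plate median or of vehicle wells; lower values mean less growth of the strain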
Details: growth OD

Measured: normalized growth

Nc1ccn(C2O[C@H](CO)[C@@H](O)[C@@H]2O)c(=O)n1 (stereo partly drawn)
inactive: S. cerevisiae deletion strains, locus YKL009W, strain mrt4, hits give low values 0.992 | S. cerevisiae deletion strains, locus YKL068W, hits give low values 0.994 | S. cerevisiae deletion strains, locus YKL085W, strain MDH1 (second series), hits give low values 1 | S. cerevisiae deletion strains, locus YKL085W, strain MDH1, hits give low values 1 | S. cerevisiae deletion strains, locus YKL160W, strain elf1, hits give low values 1.05 | S. cerevisiae deletion strains, locus YKL190W, strain CNB1, hits give low values 1.01 | S. cerevisiae deletion strains, locus YKR001C, strain vps1, hits give low values 1.01 | S. cerevisiae deletion strains, locus YKR026C, strain gcn3, hits give low values 0.999 | S. cerevisiae deletion strains, locus YKR091W, strain srl3, hits give low values 0.997 | S. cerevisiae deletion strains, locus YLL001W, strain dnm1, hits give low values 1.07 | S. cerevisiae deletion strains, locus YLL026W, hits give low values 0.994 | S. cerevisiae deletion strains, locus YLL041C, strain sdh2, hits give low values 0.981 | S. cerevisiae deletion strains, locus YLR027C, strain aat2, hits give low values 0.993 | S. cerevisiae deletion strains, locus YLR039C, strain RIC1, hits give low values 1.03 | S. cerevisiae deletion strains, locus YLR058C, strain SHM2, hits give low values 1.01 | S. cerevisiae deletion strains, locus YLR102C, strain apc9, hits give low values 0.977 | S. cerevisiae deletion strains, locus YLR113W, strain HOG1, hits give low values 1.04 | S. cerevisiae deletion strains, locus YLR221C, strain rsa3, hits give low values 1.06 | S. cerevisiae deletion strains, locus YLR258W, strain gsy2, hits give low values 1.02 | S. cerevisiae deletion strains, locus YLR262C, strain YPT6 (second series), hits give low values 1 | S. cerevisiae deletion strains, locus YLR262C, strain YPT6, hits give low values 1.01 | S. cerevisiae deletion strains, locus YLR268W, strain sec22, hits give low values 0.992 | S. cerevisiae deletion strains, locus YLR320W, strain mms22, hits give low values 1.06 | S. cerevisiae deletion strains, locus YLR330W, strain CHS5, hits give low values 1.01 | S. cerevisiae deletion strains, locus YLR342W, strain FKS1 (second series), hits give low values 1.02 | S. cerevisiae deletion strains, locus YLR342W, strain FKS1, hits give low values 0.994 | S. cerevisiae deletion strains, locus YLR357W, strain rsc2, hits give low values 0.988 | S. cerevisiae deletion strains, locus YLR370C, strain arc18, hits give low values 1.01 | S. cerevisiae deletion strains, locus YLR371W, strain rom2, hits give low values 0.995 | S. cerevisiae deletion strains, locus YLR384C, strain iki3, hits give low values 1 | S. cerevisiae deletion strains, locus YLR418C, strain cdc73, hits give low values 0.966 | S. cerevisiae deletion strains, locus YML016C, strain PPZ1, hits give low values 1.01 | S. cerevisiae deletion strains, locus YML032C, strain rad52, hits give low values 1.01 | S. cerevisiae deletion strains, locus YML120C, strain ndi1, hits give low values 1.02 | S. cerevisiae deletion strains, locus YML124C, strain tub3, hits give low values 0.988 | S. cerevisiae deletion strains, locus YMR058W, strain fet3, hits give low values 0.997 | S. cerevisiae deletion strains, locus YMR078C, strain ctf18, hits give low values 0.992 | S. cerevisiae deletion strains, locus YMR125W, strain sto1, hits give low values 0.996 | S. cerevisiae deletion strains, locus YMR129W, hits give low values 0.979 | S. cerevisiae deletion strains, locus YMR205C, strain PFK2, hits give low values 1.04 | S. cerevisiae deletion strains, locus YMR223W, strain ubp8, hits give low values 0.995 | S. cerevisiae deletion strains, locus YMR231W, strain pep5, hits give low values 0.989 | S. cerevisiae deletion strains, locus YMR263W, strain SAP30, hits give low values 1 | S. cerevisiae deletion strains, locus YMR307W, strain GAS1, hits give low values 1.04 | S. cerevisiae deletion strains, locus YNL067W, strain RPL9B, hits give low values 1 | S. cerevisiae deletion strains, locus YNL071W, strain lat1, hits give low values 0.977 | S. cerevisiae deletion strains, locus YNL128W, strain TEP1, hits give low values 1.02 | S. cerevisiae deletion strains, locus YNL183C, strain NPR1, hits give low values 0.964 | S. cerevisiae deletion strains, locus YNL209W, strain ssb2, hits give low values 0.994 | S. cerevisiae deletion strains, locus YNL233W, strain BNI4, hits give low values 0.991 | S. cerevisiae deletion strains, locus YNL248C, strain rpa49, hits give low values 0.993 | S. cerevisiae deletion strains, locus YNL250W, strain rad50, hits give low values 0.994 | S. cerevisiae deletion strains, locus YNL271C, strain bni1, hits give low values 0.996 | S. cerevisiae deletion strains, locus YNL298W, strain CLA4, hits give low values 0.998 | S. cerevisiae deletion strains, locus YNL307C, strain MCK1, hits give low values 0.997 | S. cerevisiae deletion strains, locus YNL322C, strain KRE1 (second series), hits give low values 1.01 | S. cerevisiae deletion strains, locus YNR049C, strain mso1, hits give low values 0.989 | S. cerevisiae deletion strains, locus YNR052C, strain pop2, hits give low values 0.996 | S. cerevisiae deletion strains, locus YOL006C, strain TOP1, hits give low values 1.05 | S. cerevisiae deletion strains, locus YOL012C, strain htz1 1.42 | S. cerevisiae deletion strains, locus YOL147C, strain pex11, hits give low values 0.992 | S. cerevisiae deletion strains, locus YOR001W, strain rrp6, hits give low values 0.933 | S. cerevisiae deletion strains, locus YOR061W, strain CKA2, hits give low values 1.01 | S. cerevisiae deletion strains, locus YOR069W, strain VPS5, hits give low values 1.01 | S. cerevisiae deletion strains, locus YOR070C, strain gyp1, hits give low values 0.993 | S. cerevisiae deletion strains, locus YOR080W, strain dia2, hits give low values 0.992 | S. cerevisiae deletion strains, locus YOR083W, strain WHI5, hits give low values 1.06 | S. cerevisiae deletion strains, locus YOR106W, strain vam3, hits give low values 1.08 | S. cerevisiae deletion strains, locus YOR136W, strain idh2, hits give low values 1 | S. cerevisiae deletion strains, locus YOR144C, strain elg1, hits give low values 1 | S. cerevisiae deletion strains, locus YOR184W, strain ser1, hits give low values 0.997 | S. cerevisiae deletion strains, locus YOR231W, strain MKK1, hits give low values 1.03 | S. cerevisiae deletion strains, locus YOR265W, strain rbl2, hits give low values 1 | S. cerevisiae deletion strains, locus YOR270C, strain vph1, hits give low values 1.05 | S. cerevisiae deletion strains, locus YOR290C, strain snf2, hits give low values 1.02 | S. cerevisiae deletion strains, locus YOR316C, strain cot1, hits give low values 0.993 | S. cerevisiae deletion strains, locus YPL051W, strain arl3, hits give low values 1.04 | S. cerevisiae deletion strains, locus YPL078C, strain atp4, hits give low values 1.04 | S. cerevisiae deletion strains, locus YPL106C, strain sse1, hits give low values 1.01 | S. cerevisiae deletion strains, locus YPL240C, strain hsp82, hits give low values 1.01 | S. cerevisiae deletion strains, locus YPL241C, strain CIN2, hits give low values 1.01 | S. cerevisiae deletion strains, locus YPL256C, strain CLN2, hits give low values 1.03 | S. cerevisiae deletion strains, locus YPR119W, strain clb2, hits give low values 0.986 | S. cerevisiae deletion strains, locus YPR141C, strain kar3, hits give low values 0.993 | S. cerevisiae deletion strains, locus YPR163C, strain tif3, hits give low values 1.01 | S. cerevisiae deletion strains, locus YPR167C, strain met16, hits give low values 0.995 | S. cerevisiae deletion strains, strain wtn01, hits give low values 0.993 | S. cerevisiae strains, strain wild type, hits give low values 1.01
